Assay outcomes (PubChem)
BJeLR lethal – BJeLR cell viability loss; BJeLR (HRASV12) viability, CellTiter-Glo ATP luminescence, 48 h; inhibition, % (no concentration beside the values); 300,000 tested, 0.17% active; AID 1554; in the data active means inhibition above about 50%; inconclusive means no clear call, values can overlap the other calls
BoNT F protease – inhibitors of Botulinum neurotoxin F light chain protease; Multiplex microsphere protease cleavage assay, flow cytometry; 360,000 tested, 0.22% active; inhibition, % at 10 µM; in the data active means inhibition above about 35%, passing the limit was not always enough; inconclusive means no clear call, values can overlap the other calls; further: plate controls were buffer without enzyme for full effect and enzyme alone for no effect
Anthrax LF inh2 – blocks Bacillus anthracis lethal factor protease; inhibition, % at 10 µM; 360,000 tested, 0.12% active; AID 588501; P15917; multiplex microsphere protease cleavage assay, LF; further: plate controls were buffer without enzyme for full effect and enzyme alone for no effect
Target sequence (P15917 whole entry, looked up): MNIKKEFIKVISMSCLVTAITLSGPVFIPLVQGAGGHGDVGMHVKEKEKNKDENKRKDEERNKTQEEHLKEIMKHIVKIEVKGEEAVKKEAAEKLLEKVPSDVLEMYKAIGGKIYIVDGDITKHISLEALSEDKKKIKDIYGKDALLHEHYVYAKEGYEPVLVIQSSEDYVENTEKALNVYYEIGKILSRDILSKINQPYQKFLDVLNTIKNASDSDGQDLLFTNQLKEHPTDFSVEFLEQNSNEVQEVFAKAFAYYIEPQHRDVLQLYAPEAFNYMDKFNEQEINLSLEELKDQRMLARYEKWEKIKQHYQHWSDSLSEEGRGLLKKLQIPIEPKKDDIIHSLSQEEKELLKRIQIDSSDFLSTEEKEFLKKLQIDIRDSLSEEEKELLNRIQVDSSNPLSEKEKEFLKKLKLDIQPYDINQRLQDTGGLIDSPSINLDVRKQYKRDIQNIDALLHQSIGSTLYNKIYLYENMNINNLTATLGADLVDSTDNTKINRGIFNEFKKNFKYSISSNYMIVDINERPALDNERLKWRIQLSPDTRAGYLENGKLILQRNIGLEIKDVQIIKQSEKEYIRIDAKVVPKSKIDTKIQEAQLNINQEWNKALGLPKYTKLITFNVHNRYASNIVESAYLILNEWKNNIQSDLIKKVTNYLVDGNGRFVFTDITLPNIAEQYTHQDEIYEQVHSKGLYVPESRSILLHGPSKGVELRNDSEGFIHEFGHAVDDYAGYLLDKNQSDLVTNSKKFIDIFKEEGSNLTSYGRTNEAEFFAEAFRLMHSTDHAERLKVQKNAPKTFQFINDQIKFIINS
Autofluor counter – flagged as autofluorescent in microsphere protease counterscreen. 360,000 tested, 3.1% active. fluorescence intensity (test concentration not listed). compound autofluorescence counterscreen, microsphere flow cytometry; active compounds read high; in the data active means fluorescence intensity above about 16000; inconclusive means no clear call, values can overlap the other calls
BoNT A protease – inhibitors of Botulinum neurotoxin A light chain protease; multiplex microsphere protease substrate cleavage, flow cytometry; inhibition, % at 10 µM; 360,000 tested, 0.17% active; further: plate controls were buffer without enzyme for full effect and enzyme alone for no effect
Starred values were filed as active, the others as inactive; ? = inconclusive; . = no result shown. In the library only some 3.5% were active in any assay of this set; here they are far more common. Unless noted, no stated cut-off is given here; in the data, active means inhibition above about 30%; inconclusive means no clear call, values can overlap the other calls; inactive means below that.

SMILES	BJeLR lethal	BoNT F protease	Anthrax LF inh2	Autofluor counter	BoNT A protease
O=[N+]([O-])c1ccccc1OCCCOc1cccc2cccnc12	-19	?	7	3895	?
Fc1ccc(CSc2nncn2NCc2ccccc2)cc1	0	-2	2	21851*	0
OCCN(Cc1ccccc1)Cc1cccc(C(F)(F)F)c1	.	1	-2	23013*	0
O=C1/C(=C\c2ccccn2)SC(=S)N1c1ccc(S(=O)(=O)Nc2nccs2)cc1	3	?	30*	3634	-3
COc1ccc(-c2cc(CCCC(=O)NCCc3ccccc3)no2)cc1	4	-4	-2	3846	0
COc1nc(OC)nc(N2CCC(C(=O)Nc3cccc4ccccc34)CC2)n1	2	-4	-3	23395*	-2
O=c1c2ccc(Cl)cc2[nH]c(=S)n1Cc1cccnc1	3	7	-4	21022*	4
CCCCn1nnnc1C(c1cc2ccccc2o1)N1CCN(c2cc(C)nc3ccccc23)CC1 (stereo not drawn)	.	0	-1	6079	1
CN(c1ccccc1C(=O)Nc1ccc(S(=O)(=O)N2CCCC2)cc1)S(C)(=O)=O	1	9	2	6129	0
O=C(Nc1ccc(F)c(Cl)c1)c1cc(C2CCCCN2C(=O)c2cccs2)on1 (stereo not drawn)	.	0	-2	2878	0
CCOP(=O)(c1ccc(N(C)C)cc1)C(O)c1ccccc1OC (stereo not drawn)	2	5	-12	18542*	?
Cc1ccccc1SCC(=O)Nc1ccc(N2CCOCC2)cc1	0	-11	0	3477	0
CCC1CCc2[nH]nc(C(=O)O)c2C1 (stereo not drawn)	7	6	-1	8617	1
NNC(=O)C=C1CCN(c2ncc(C(F)(F)F)cc2Cl)CC1	2	2	-8	20786*	2
CCOC(=O)N1CCN(C(=O)CCCn2c(=S)[nH]c3ccsc3c2=O)CC1	-4	3	4	4324	0
CC(=O)N(Cc1c(C)nn(-c2ccccc2)c1Cl)c1ccc(Cl)cc1	-2	13	2	4540	0
O=C(c1ccccc1)c1ccc(C(=O)O)c(C(=O)O)c1	.	1	-2	4930	0
CCOc1ccc(-n2c(Cc3cc(=O)[nH]c(=O)[nH]3)nnc2SCC)cc1	8	4	0	19071*	?
COc1ccccc1OCCCn1c(=O)sc2ccccc21	-1	-3	-5	20682*	?
O=C(O)C1CCCN1S(=O)(=O)c1ccccc1 (stereo not drawn)	2	5	0	20858*	3
CC1(C)OCC(COC(=O)Nc2cccnc2)([N+](=O)[O-])CO1	4	-3	-4	4010	0
COc1cc(SC)ccc1C(=O)NCCOc1c(C)cc(C)cc1C	-11	-1	-2	20169*	0
N#Cc1cc(C#N)c(N2CCN(c3cccc(Cl)n3)CC2)nc1N	-4	-117	-11	19498*	-14
CCCNC(=O)N1CCN(c2nc(C(C)C)c3c(c2C#N)CC(C)(C)OC3)CC1	5	-6	-1	5242	0
CCOC(=O)c1sc(=S)n(-c2ccc(Cl)cc2)c1SC	-1	-1	-2	21737*	0
SMILES	BJeLR lethal	BoNT F protease	Anthrax LF inh2	Autofluor counter	BoNT A protease
Cc1ccc(N=c2c([N+](=O)[O-])nn(-c3ccccc3)n2O)c(C)c1	4	-5	-2	17460*	-4
CCc1cccc(C)c1NC(=S)NCc1ccc2[nH]c(C)cc2c1	2	-122	-105	2743	40*
O=C(Nc1cccn2ncnc12)c1ccc(Cl)cc1	3	-6	-9	23079*	?
O=Cc1[nH]c2ccccc2c1N(C(=O)CCl)c1ccc([N+](=O)[O-])cc1	111*	.	.	.	.
COc1cc(C(=O)CSc2nnc(-c3ccc(O)cc3)n2CC2CCCO2)ccc1NC(C)=O (stereo not drawn)	4	-10	0	12819	-1
N/C(=N\OC(=O)c1ccccc1Cl)c1ccccc1	9	0	-2	22870*	?
O=C1Nc2ccc([N+](=O)[O-])cc2OC1CCN1CCN(Cc2ccccc2)CC1 (stereo not drawn)	3	-4	4	4301	4
CC(C)(C)c1ccc(NC(=O)COC(=O)C2(C)CC2(Cl)Cl)cc1 (stereo not drawn)	5	-2	-8	4643	-1
COc1ccc(C(=O)CSc2nnc(C3CC3)n2N)cc1	-6	0	1	22665*	?
COc1cc2c(C(=O)N3CCN(c4ccccc4F)CC3)cn(C)c(=O)c2cc1OC	6	-3	0	4518	0
COc1cc(C(=O)NCCC(=O)N2CCCCC2)cc(OC)c1OC	5	-14	-16	3910	-2
CCNC(=S)NNC(=O)c1ccc(OC(F)F)cc1	5	2	-2	23106*	0
CCCCNC(=O)COC(=O)c1ccc(NS(=O)(=O)c2ccc3c(c2)OCCO3)cc1	1	-7	1	21536*	-6
CCCc1[nH]nc2c1C(c1cc(OC)ccc1F)C(C#N)=C(N)O2 (stereo not drawn)	0	4	-9	18896*	4
CCn1c(=S)[nH]c2cc(C(=O)OC)ccc2c1=O	3	-2	3	6493	0
CC(=O)Nn1cc2c(c1-c1ccccc1)c(=O)n(C)c(=O)n2C	8	-7	2	24616*	-2
Cc1cccc(NC(=O)COc2ccc3oc4c(c3c2)CCCC4)n1	11	-1	-4	23564*	-2
COc1ccc(C)cc1Nc1c2c(nc3ccccc13)CCC2	56*	-2	3	3604	0
COc1ccc(S(=O)(=O)Nc2ccccc2C(=O)N2CCOCC2)cc1Cl	13	-62	-13	17400*	-40
Cc1cc(C(=O)CSc2nnc(N)s2)c(C)n1CCc1ccc(Cl)cc1	-1	-2	-3	22078*	?
CN(C1(C)CCS(=O)(=O)C1)S(=O)(=O)c1ccc2ccccc2c1 (stereo not drawn)	-6	-7	-4	4525	-4
Nc1cc(=O)[nH]c(SCC(=O)Nc2cccc(Cl)c2)n1	7	-3	-1	17592*	-2
COc1ccccc1C(O)P(=O)(OC(C)C)c1ccc(N(C)C)cc1 (stereo not drawn)	-3	-2	-1	15735	2
O=C1CC(c2ccccc2)Cc2nc(N3CCc4ccccc4C3)ncc21 (stereo not drawn)	2	0	-8	4477	0
COc1ccc(C(=O)c2ccc(Cl)cc2)cc1	2	?	-4	4900	0
Cc1ccc(C(=O)CN2CCN(c3ccccn3)CC2)c(C)c1	0	-18	-4	4308	-4
Cc1cc(C)nc(SC2=CS(=O)(=O)c3ccccc32)n1	-19	-6	0	3729	-1
COc1ccc(CN2CN(c3ccc(Cl)cc3)C(=O)N(n3cnnc3)C2)cc1	0	-4	-2	11392	0
CC(C)(C)C1c2[nH]c3ccccc3c2CCN1Cc1cccc(OCCO)c1 (stereo not drawn)	-8	-8	3	6857	-2
Cc1ccccc1Nc1nc(N)nc(CCl)n1	67*	?	7	4259	1
